Measured values published in PubChem BioAssay AID1159580 (chemical genetic matrix, 2015).
Values joined by “and” are separate entries in the source; they are usually repeats but may differ in a detail not shown here. Equal values may be shown once. Among all 5,500 compounds or so, about 2,000 (36%) were called active. Not shown: some 18% with an inconclusive outcome. Cut-off read from the data, not from the text of the source: active = normalized growth mostly below about 0.91 (no sharp cut-off); inconclusive = no clear call, values can overlap the other calls; inactive = mostly above about 0.92. The list shows a part of the results.

Experiment: chemical genetic growth profiling, strain panel (AID 1159580);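 note: tested at 20 µM; growth read once vehicle control cultures reached saturation at 30 °C; 1 = growth at the plate median or of vehicle wells; lower values mean less growth of the strain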
Conditions: S. cerevisiae deletion strains, growth OD

Measured: normalized growth

CN/C(=C\[N+](=O)[O-])NCCSCc1ccc(CN(C)C)o1
inactive: locus YAL021C, strain ccr4, stronger effect = lower value 0.979 | locus YAL026C, strain drs2, stronger effect = lower value 0.99 | locus YAL030W, strain snc1, stronger effect = lower value 1 | locus YAL040C, strain CLN3, stronger effect = lower value 1 | locus YBL061C, strain skt5, stronger effect = lower value 0.974 | locus YBR009C, strain hhf1, stronger effect = lower value 0.998 | locus YBR021W, strain FUR4, stronger effect = lower value 1.04 | locus YBR023C, strain chs3, stronger effect = lower value 0.989 | locus YBR171W, strain sec66, stronger effect = lower value 0.989 | locus YBR229C, strain ROT2, stronger effect = lower value 1.02 | locus YBR231C, strain swc5, stronger effect = lower value 0.977 | locus YBR279W, strain paf1, stronger effect = lower value 0.991 | locus YCL011C, strain gbp2, stronger effect = lower value 0.984 | locus YCL016C, strain dcc1, stronger effect = lower value 0.986 | locus YCL029C, strain bik1, stronger effect = lower value 1 | locus YCL061C, strain MRC1 (second series), stronger effect = lower value 1.01 | locus YCL069W, strain vba3, stronger effect = lower value 0.973 | locus YCR088W, strain abp1, stronger effect = lower value 0.976 | locus YDL005C, strain med2, stronger effect = lower value 0.977 | locus YDL035C, strain GPR1, stronger effect = lower value 1.04 | locus YDL040C, strain nat1, stronger effect = lower value 0.99 | locus YDL074C, strain BRE1, stronger effect = lower value 1.07 | locus YDL101C, strain DUN1, stronger effect = lower value 1.03 | locus YDL134C, strain PPH21, stronger effect = lower value 1.03 | locus YDL185W, strain tfp1, stronger effect = lower value 0.987 | locus YDL192W, strain arf1, stronger effect = lower value 0.989 | locus YDR001C, strain nth1, stronger effect = lower value 0.982 | locus YDR069C, strain doa4, stronger effect = lower value 0.97 | locus YDR101C, strain arx1, stronger effect = lower value 1.01 | locus YDR137W, strain rgp1, stronger effect = lower value 0.975 | locus YDR150W, strain NUM1, stronger effect = lower value 1.02 | locus YDR159W, strain sac3, stronger effect = lower value 0.94 | locus YDR162C, strain NBP2, stronger effect = lower value 1.02 | locus YDR195W, strain ref2 0.943 | locus YDR297W, strain sur2, stronger effect = lower value 0.972 | locus YDR318W, strain mcm21, stronger effect = lower value 0.991 | locus YDR334W, strain swr1, stronger effect = lower value 0.977 | locus YDR335W, strain msn5, stronger effect = lower value 0.998 | locus YDR363W, strain ESC2, stronger effect = lower value 1 | locus YDR388W, stronger effect = lower value 0.995 | locus YDR392W, strain spt3, stronger effect = lower value 0.993 | locus YDR502C, strain sam2, stronger effect = lower value 0.997 | locus YEL003W, strain gim4, stronger effect = lower value 0.992 | locus YEL037C, strain rad23, stronger effect = lower value 0.986 | locus YEL061C, strain CIN8 (second series), stronger effect = lower value 0.977 | locus YEL061C, strain CIN8, stronger effect = lower value 1.01 | locus YER002W, strain NOP16, stronger effect = lower value 0.988 | locus YER015W, strain faa2, stronger effect = lower value 0.995 | locus YER016W, strain bim1, stronger effect = lower value 0.973 | locus YER110C, stronger effect = lower value 1 | locus YER111C, strain swi4, stronger effect = lower value 0.992 | locus YER155C, strain BEM2 (second series), stronger effect = lower value 0.973 | locus YER155C, strain BEM2, stronger effect = lower value 1.01 | locus YER167W, strain BCK2, stronger effect = lower value 1.02 | locus YFR010W, strain ubp6, stronger effect = lower value 0.99 | locus YGL078C, strain dbp3, stronger effect = lower value 0.986 | locus YGL086W, strain mad1, stronger effect = lower value 0.999 | locus YGL167C, strain pmr1, stronger effect = lower value 0.987 | locus YGL173C, strain kem1, stronger effect = lower value 0.989 | locus YGL227W, strain vid30, stronger effect = lower value 0.978 | locus YGL240W, strain doc1, stronger effect = lower value 0.996 | locus YGL248W, strain PDE1, stronger effect = lower value 1.04 | locus YGL253W, strain hxk2, stronger effect = lower value 0.993 | locus YGR078C, strain PAC10, stronger effect = lower value 0.997 | locus YGR135W, strain pre9, stronger effect = lower value 0.98 | locus YGR252W, strain gcn5, stronger effect = lower value 0.984 | locus YHR013C, strain ard1, stronger effect = lower value 0.952 | locus YHR027C, strain rpn1, stronger effect = lower value 1.01 | locus YHR030C, strain SLT2, stronger effect = lower value 1.02 and 0.986 | locus YHR079C, strain IRE1 (second series), stronger effect = lower value 0.982 | locus YHR079C, strain IRE1, stronger effect = lower value 0.999 | locus YHR094C, strain hxt1, stronger effect = lower value 0.983 | locus YHR129C, strain ARP1, stronger effect = lower value 1.02 | locus YHR142W, strain chs7, stronger effect = lower value 0.99 | locus YHR200W, strain rpn10, stronger effect = lower value 0.984 | locus YIL066C, strain RNR3, stronger effect = lower value 1.04 | locus YIL073C, strain SPO22, stronger effect = lower value 0.98 | locus YIL125W, strain kgd1, stronger effect = lower value 0.984 | locus YIR030C, strain dcg1, stronger effect = lower value 0.988 | locus YJL092W, strain hpr5, stronger effect = lower value 0.979 | locus YJL095W, strain BCK1 (second series), stronger effect = lower value 0.995 | locus YJL095W, strain BCK1, stronger effect = lower value 1.05 and 0.995 | locus YJL115W, strain asf1, stronger effect = lower value 0.986 | locus YJL129C, strain trk1, stronger effect = lower value 0.957 | locus YJL134W, strain LCB3, stronger effect = lower value 1.01 | locus YJL154C, strain vps35, stronger effect = lower value 0.973 | locus YJL164C, strain tpk1, stronger effect = lower value 0.996 | locus YJL166W, strain qcr8, stronger effect = lower value 0.985 | locus YJL168C, strain set2, stronger effect = lower value 0.988 | locus YJL187C, strain SWE1 (second series), stronger effect = lower value 1.04 | locus YJL187C, strain SWE1, stronger effect = lower value 0.977 | locus YJR043C, strain POL32, stronger effect = lower value 1.05 | locus YJR066W, strain TOR1, stronger effect = lower value 0.944 | locus YJR075W, strain HOC1, stronger effect = lower value 0.996
